Assay results from PubChem BioAssay (Tox21).
Calls of active or inactive are those of the source. Unless noted, calls follow the shape of the dose curve; as a rule, active = well fitted curve in the direction sought with a large enough effect in the repeat runs; inconclusive = weak or mixed curves; inactive = no such curve, though single readings can be large; an effect the other way counts as inactive or inconclusive.

Columns and labels:
[1] = qHTS assay to identify small molecule antagonists of the thyroid receptor (TR) signaling pathway - cell viability counter screen (AID 743064); also: nearly all actives have a fitted effect of over 50% in size; also: potency is read from the fitted curve at half-maximal effect
Procedure, shortened: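 Same-well viability check: GH3.TRE-Luc cells stimulated with 1 nM T3 alongside test compound for 23.5 h, followed by CellTiter-Fluor fluorescence.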

[2] = qHTS assay to identify small molecule antagonists of the thyroid receptor (TR) signaling pathway (AID 743065); also: nearly all actives have a fitted effect of over 55% in size; also: potency is read from the fitted curve at half-maximal effect
Procedure, shortened: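 Antagonism measured as loss of luciferase signal in GH3 cells stably carrying a TRE-luciferase reporter, co-treated with compound and T3 (1 nM final) for 23.5 h at 37 C. Viability was read in the same well by CellTiter-Fluor.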

[3] = test system: thyroid hormone receptor (rat, GH3 cells); test: qHTS assay to identify small molecule agonists of the thyroid receptor (TR) signaling pathway (AID 743066; calls by dose curve)
[4] = biological target: Estrogen receptor (Homo sapiens) (UniProt P03372); test: qHTS assay to identify small molecule antagonists of the estrogen receptor alpha (ER-alpha) signaling pathway (AID 743069; active = well fitted curve in the direction sought with a large enough effect in the signal ratio in the repeat runs, not every such curve was filed as active; inconclusive = weak or mixed curves, or effect the other way; inactive = no such curve, though single readings can be large or run the other way; the % refers to the signal ratio; also: potency is read from the fitted curve at half-maximal effect)
Procedure, shortened: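 Antagonist mode: compounds in DMSO were co-added with 17beta-estradiol to ER-alpha-bla HEK293 cells (2% charcoal-stripped serum) and left 18 h at 37C. Reporter inhibition was measured as FRET fluorescence after 2 h LiveBLAzer substrate at room temperature.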

[5] = qHTS assay to identify small molecule antagonists of the estrogen receptor alpha (ER-alpha) signaling pathway - cell viability counter screen (AID 743074; calls by dose curve;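 also: HEK293 cells carrying ER-alpha-UAS-bla reporter stimulated with 17beta-estradiol; nearly all actives have a fitted effect of over 45% in size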; also: potency is read from the fitted curve at half-maximal effect)
[6] = biological target: Estrogen receptor (Homo sapiens) (UniProt P03372); test: qHTS assay to identify small molecule agonists of the estrogen receptor alpha (ER-alpha) signaling pathway (AID 743075; calls by dose curve;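 also: HEK293 GripTite cells with ER-alpha and UAS-driven beta-lactamase reporter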; also: potency is read from the fitted curve at half-maximal effect)
[7] = biological target: Estrogen receptor (Homo sapiens) (UniProt P03372); test: qHTS assay to identify small molecule agonists of the estrogen receptor alpha (ER-alpha) signaling pathway using the BG1 cell line (AID 743079); conditions: BG1Luc4E2 cells, ERE-luciferase agonist, 22 h; activation: at 70.3 µM (top of the series); also: nearly all actives have a fitted effect of over 20% in size; also: potency is read from the fitted curve at half-maximal effect
[8] = qHTS assay to identify small molecule antagonists of the estrogen receptor alpha (ER-alpha) signaling pathway using the BG1 cell line (AID 743080; calls by dose curve;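 also: BG1 cells stimulated with 17beta-estradiol alongside compound; nearly all actives have a fitted effect of over 25% in size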; also: potency is read from the fitted curve at half-maximal effect)
Procedure, shortened: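 BG1Luc4E2, endogenous ER-alpha, 4xERE-luc; 5 d charcoal-stripped FBS, phenol red free; 24 h plating; cpd + 17beta-estradiol 21.5 h, 37 C/5% CO2; CellTiter-Fluor viability 30 min, then ONE-Glo luciferase 30 min RT.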

[9] = qHTS assay to identify small molecule antagonists of the estrogen receptor alpha (ER-alpha) signaling pathway using the BG1 cell line - cell viability counter screen (AID 743081);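 also: compound given together with 17beta-estradiol as the ER stimulus; nearly all actives have a fitted effect of over 45% in size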; also: potency is read from the fitted curve at half-maximal effect
Aromatase (Homo sapiens) = Aromatase (Homo sapiens) (UniProt P11511); test: qHTS assay to identify aromatase inhibitors (AID 743083); also: nearly all actives have a fitted effect of over 55% in size
% is scaled to controls: 0 for no effect and ±100 for the full control effect.

Sequence of Estrogen receptor (Homo sapiens) (P03372 whole entry, looked up): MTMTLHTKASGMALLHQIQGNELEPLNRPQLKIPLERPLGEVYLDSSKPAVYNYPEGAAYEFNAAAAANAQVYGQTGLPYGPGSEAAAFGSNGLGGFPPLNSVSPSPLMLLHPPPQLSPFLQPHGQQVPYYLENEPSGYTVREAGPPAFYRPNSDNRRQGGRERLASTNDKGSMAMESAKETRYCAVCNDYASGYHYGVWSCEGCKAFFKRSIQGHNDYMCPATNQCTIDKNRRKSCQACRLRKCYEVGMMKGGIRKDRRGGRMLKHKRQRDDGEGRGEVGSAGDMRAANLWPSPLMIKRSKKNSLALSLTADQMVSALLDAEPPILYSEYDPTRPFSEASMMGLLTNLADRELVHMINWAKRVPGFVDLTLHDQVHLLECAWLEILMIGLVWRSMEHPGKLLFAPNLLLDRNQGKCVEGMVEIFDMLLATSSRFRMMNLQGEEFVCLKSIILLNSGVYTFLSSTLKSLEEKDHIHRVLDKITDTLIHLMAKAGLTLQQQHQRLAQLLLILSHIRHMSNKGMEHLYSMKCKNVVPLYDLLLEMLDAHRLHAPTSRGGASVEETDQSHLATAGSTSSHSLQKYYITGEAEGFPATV
Sequence of Aromatase (Homo sapiens) (P11511 whole entry, looked up): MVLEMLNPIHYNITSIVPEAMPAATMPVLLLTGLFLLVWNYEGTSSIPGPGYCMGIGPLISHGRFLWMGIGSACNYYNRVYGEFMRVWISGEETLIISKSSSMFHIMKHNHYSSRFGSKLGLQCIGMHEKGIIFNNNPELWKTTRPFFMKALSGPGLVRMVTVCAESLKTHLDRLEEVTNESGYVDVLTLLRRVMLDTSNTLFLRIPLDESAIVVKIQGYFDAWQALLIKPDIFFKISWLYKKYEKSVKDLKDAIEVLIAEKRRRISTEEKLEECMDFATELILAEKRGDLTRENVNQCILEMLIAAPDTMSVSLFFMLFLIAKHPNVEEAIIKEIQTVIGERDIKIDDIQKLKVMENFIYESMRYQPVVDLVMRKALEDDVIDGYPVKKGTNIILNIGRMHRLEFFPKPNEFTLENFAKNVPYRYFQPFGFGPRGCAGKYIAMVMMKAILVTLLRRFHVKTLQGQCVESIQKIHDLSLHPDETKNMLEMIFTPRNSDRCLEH

CC(O)[C@H]1CC[C@H]2[C@@H]3CC[C@@H]4C[C@@H](O)CC[C@]4(C)[C@H]3CC[C@]12C (stereo not given in full)
active: Potency [6] 3.38 µM [inconclusive] | Potency [7] 9.44 µM
inactive: Potency [1] | Potency [2] | Potency [3] | Potency [4] | Potency [5] | Potency [8] | Potency [9] | Potency (Aromatase (Homo sapiens))

NC(=O)OCC(O)COc1ccc(Cl)cc1 (stereo not given)
inactive: Potency [1] | Potency [2] | Potency [3] | Potency [4] | Potency [5] | Potency [6] | Potency [7] | Potency [8] | Potency [9] | Potency (Aromatase (Homo sapiens))

COc1ccc(C2(C#N)CCC(C(=O)O)CC2)cc1OC1CCCC1 (stereo not given)
inactive: Potency [1] | Potency [2] | Potency [3] | Potency [4] | Potency [5] | Potency [6] | Potency [8] | Potency [9] | Potency (Aromatase (Homo sapiens))
active: Potency [7] 29.8 µM

O=C(O)CCC/C=C\C[C@@H]1[C@@H](/C=C/[C@@H](O)COc2cccc(C(F)(F)F)c2)[C@H](O)C[C@@H]1O
inactive: Potency [1] | Potency [2] | Potency [3] | Potency [4] | Potency [5] | Potency [9] | Potency (Aromatase (Homo sapiens))
active: activation [7] 49.9%

O=C(c1cc2ccccc2o1)N1CCN(Cc2ccccc2)CC1
inactive: Potency [1] | Potency [2] | Potency [3] | Potency [4] | Potency [5] | Potency [6] | Potency [7] | Potency [9] | Potency (Aromatase (Homo sapiens))

CCC(=O)NS(=O)(=O)c1ccc(-c2c(-c3ccccc3)noc2C)cc1
inactive: Potency [1] | Potency [2] | Potency [3] | Potency [4] | Potency [5] | Potency [6] | Potency [7] | Potency [8] | Potency (Aromatase (Homo sapiens))

Cc1nnc(C(C)C)n1C1C[C@H]2CC[C@@H](C1)N2CC[C@H](NC(=O)C1CCC(F)(F)CC1)c1ccccc1 (stereo not given in full)
inactive: Potency [1] | Potency [2] | Potency [3] | Potency [4] | Potency [5] | Potency [6] | Potency [7] | Potency [8] | Potency (Aromatase (Homo sapiens))

NC(=O)Oc1ccc(Cc2ccccc2)cc1
active: Potency [6] 26.8 µM [activator] | Potency [7] 21.1 µM
inactive: Potency [1] | Potency [2] | Potency [3] | Potency [4] | Potency [5] | Potency [9] | Potency (Aromatase (Homo sapiens))

CC1(C)C(\C=C/C=C\C=C/C=C2/N(CCCCS(=O)(=O)O)c3ccc4ccccc4c3C2(C)C)=[N+](CCCCS(=O)(=O)[O-])c2ccc3ccccc3c21
active: Potency [1] 15 µM | Potency [2] 0.841 µM
inactive: Potency [3] | Potency [4] | Potency [5] | Potency [6] | Potency [7] | Potency (Aromatase (Homo sapiens))

OC(CN1CCCCC1)c1cc(-c2ccccc2)on1 (stereo not given)
inactive: Potency [1] | Potency [2] | Potency [3] | Potency [4] | Potency [5] | Potency [6] | Potency [9] | Potency (Aromatase (Homo sapiens))
active: Potency [7] 23.7 µM

NCCCC[C@H](NC(=O)[C@@H]1CCCN1C(=O)[C@@H]1CSSC[C@H](N)C(=O)N[C@@H](Cc2ccccc2)C(=O)N[C@@H](Cc2ccccc2)C(=O)N[C@@H](CCC(N)=O)C(=O)N[C@@H](CC(N)=O)C(=O)N1)C(=O)NCC(N)=O
inactive: Potency [1] | Potency [2] | Potency [3] | Potency [4] | Potency [5] | Potency [6] | Potency [7] | Potency [8] | Potency (Aromatase (Homo sapiens))

O=C(O)CCC/C=C\C[C@@H]1[C@@H](/C=C/[C@@H](O)COc2cccc(Cl)c2)[C@H](O)C[C@@H]1O
inactive: Potency [1] | Potency [2] | Potency [3] | Potency [4] | Potency [5] | Potency [6] | Potency [7] | Potency [9] | Potency (Aromatase (Homo sapiens))

O=P(O)(O)C(O)(Cc1cnc2ccccn12)P(=O)(O)O
inactive: Potency [1] | Potency [2] | Potency [3] | Potency [4] | Potency [5] | Potency [6] | Potency [7] | Potency [8] | Potency (Aromatase (Homo sapiens))

COc1ccc(C(=O)CCC(=O)O)c2ccccc12
inactive: Potency [1] | Potency [2] | Potency [3] | Potency [4] | Potency [5] | Potency [6] | Potency [7] | Potency [8] | Potency [9] | Potency (Aromatase (Homo sapiens))

CCCCCCCCCCCCCCCCOCCOCCOCCOCCOCCOCCOCCOCCOCCOCCOCCOCCOCCOCCOCCOCCOCCOCCOCCOCCO
inactive: Potency [3]
active: Potency [1] 29.8 µM | Potency [2] 26.6 µM | Potency [4] 4.25 µM [inconclusive] | Potency [5] 21.3 µM | Potency [8] 3.76 µM | Potency [9] 23.7 µM

CCCOc1cc(N)ccc1C(=O)OCCN(CC)CC
inactive: Potency [1] | Potency [2] | Potency [3] | Potency [4] | Potency [5] | Potency [6] | Potency [7] | Potency [8] | Potency (Aromatase (Homo sapiens))

O=P(O)(O)OC(Cn1cncn1)(Cn1cncn1)c1ccc(F)cc1F
inactive: Potency [1] | Potency [2] | Potency [3] | Potency [4] | Potency [5] | Potency [6] | Potency [7] | Potency [8] | Potency (Aromatase (Homo sapiens))

Nc1ncnc(Nc2ccc(Cl)cc2)n1
active: Potency [7] 23.7 µM
inactive: Potency [1] | Potency [2] | Potency [3] | Potency [4] | Potency [5] | Potency [6] | Potency (Aromatase (Homo sapiens))

CC(C)[C@@H]1CC[C@@H](C)C[C@H]1OC(=O)c1ccccc1O
inactive: Potency [1] | Potency [2] | Potency [3] | Potency [4] | Potency [5] | Potency [6] | Potency [7] | Potency [8] | Potency (Aromatase (Homo sapiens))

O=P(O)(O)OC[C@H]1O[C@](O)(COP(=O)(O)O)[C@@H](O)[C@@H]1O
inactive: Potency [1] | Potency [2] | Potency [3] | Potency [4] | Potency [5] | Potency [8] | Potency [9] | Potency (Aromatase (Homo sapiens))
active: Potency [7] 10.6 µM

CCCC(=O)O[C@]1(C(=O)COC(C)=O)CC[C@H]2[C@@H]3C[C@H](F)C4=CC(=O)C=C[C@]4(C)[C@@]3(F)[C@@H](O)C[C@@]21C
inactive: Potency [1] | Potency [2] | Potency [3] | Potency [4] | Potency [5] | Potency [6] | Potency [7] | Potency [9] | Potency (Aromatase (Homo sapiens))

CC(=O)OCC(=O)[C@@]12OC3(CCCC3)O[C@@H]1C[C@H]1[C@@H]3CCC4=CC(=O)C=C[C@]4(C)[C@@]3(F)[C@@H](O)C[C@@]12C
inactive: Potency [1] | Potency [2] | Potency [3] | Potency [4] | Potency [5] | Potency [6] | Potency (Aromatase (Homo sapiens))
